# Measurements: PubChem BioAssay AID1851 (National Center for Advancing Translational Sciences (NCATS), 2009)
# The campaign covered roughly 16,000 compounds. About 5,100 (32%) were called active. Inconclusive results (about 25%) are left out. The list shows a part of the results. Unmarked numbers belong to inactive results. Calls follow the shape of the dose curve; as a rule, active = well fitted curve in the direction sought with a large enough effect; inconclusive = small, poorly fitted or top-dose-only effect, or effect the other way; inactive = no such curve, though single readings can be large or run the other way.
# Molecular target: Cytochrome P450 3A4 (Homo sapiens) (UniProt P08684)
# Sequence (P08684 whole entry, looked up): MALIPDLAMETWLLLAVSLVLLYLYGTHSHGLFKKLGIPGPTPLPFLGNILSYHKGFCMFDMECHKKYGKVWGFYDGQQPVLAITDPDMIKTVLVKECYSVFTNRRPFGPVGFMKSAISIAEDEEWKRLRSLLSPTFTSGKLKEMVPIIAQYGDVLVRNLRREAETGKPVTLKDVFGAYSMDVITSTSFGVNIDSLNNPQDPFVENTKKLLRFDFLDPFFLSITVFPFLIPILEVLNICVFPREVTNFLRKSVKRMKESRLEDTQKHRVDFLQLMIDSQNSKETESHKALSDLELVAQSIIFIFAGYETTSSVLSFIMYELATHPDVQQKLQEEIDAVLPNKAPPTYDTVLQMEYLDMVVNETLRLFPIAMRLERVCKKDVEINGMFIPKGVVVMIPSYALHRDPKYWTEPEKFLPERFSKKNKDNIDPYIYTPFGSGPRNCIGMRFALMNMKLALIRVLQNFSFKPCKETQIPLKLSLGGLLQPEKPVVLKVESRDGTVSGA
# Assay: Cytochrome panel assay with activity outcomes
# Conditions: recombinant CYP, pro-luciferin dealkylation, luminescence, p450-cyp3a4; series mostly up to 57.1 µM
# % is scaled to controls: 0 for no effect and ±100 for the full control effect.
SMILES,AC50,"activity, negative = inhibition"
O=S(=O)(c1ccc(Cl)cc1)c1cnc(-c2cccnc2)nc1-c1ccccc1,8.91 µM (active),–
O=[N+]([O-])c1cccc2cn[nH]c12,inactive,–
COc1cccc(Cn2c(=O)c(-c3cn(C)c4ccccc34)nc3cnc(N4CCOCC4)nc32)c1,inactive,–
CCOc1ccc(C2C(C(=O)O)c3ccccc3C(=O)N2CCN2CCOCC2)cc1 (stereo not drawn),inactive,–
C=C1CC[C@H](O)C/C1=C/C=C1\CCC[C@]2(C)[C@H]1CC[C@H]2[C@@H](C)/C=C\[C@@H](C)C(C)C,inactive,–
COc1ccc(-c2nc3cnc(N4CCOCC4)nc3n(CCc3ccccc3)c2=O)cc1,inactive,–
COc1cc(C(=O)NC(=S)Nc2ccc3oc(=O)ccc3c2)cc(OC)c1OC,4.47 µM (active),–
CCCCOc1ccc(/C=C/C(=O)NCCc2nc3ccccc3[nH]2)cc1,12.6 µM (active),–
O=C(NC(=S)N(CCCCO)C1CCCCC1)c1sc2ccccc2c1Cl,3.16 µM (active),–
CCOC(=O)c1nnn(-c2nonc2N)c1-c1ccccc1,15.8 µM (active),–
O=C(Nc1ccc2c(c1)OCCO2)c1cc2sccc2n1Cc1ccc(F)cc1,5.01 µM (active),–
COc1ccc2[nH]c(-c3ccccc3)c(CCNC(C)=O)c2c1,12.6 µM (active),–
CN(C)CCn1c(C(=O)O)cc2ccccc21,inactive,–
N#Cc1cccc(-c2cncnc2NCc2cccs2)c1,1.26 µM (active),–
O=[N+]([O-])c1ccc2c(c1)S(=O)c1ccccc1-2 (stereo not drawn),–,-11.3% [at 11.4 µM]
CCS(=O)(=O)N1CCC(C(=O)NCCCN2CCN(c3ccccc3F)CC2)CC1,inactive,–
Cn1cccc1C(=O)N1CCC2(CC1)CCN(c1cccc(-c3ccccc3)c1)CC2,inactive,–
CCN(C(=O)COc1cc(=O)n(C)c2ccccc12)c1cccc(Cl)c1,3.55 µM (active),–
C=CCN1CCc2cc(O)c(O)cc2[C@H](c2ccccc2)C1,inactive,–
COC(=O)CSc1ccc2nnc(-c3ccc(F)cc3)n2n1,inactive,–
Cc1o[nH]c(=O)c1CC[C@H](N)C(=O)O,inactive,–

SMILES,AC50,"activity, negative = inhibition"
COc1ccccc1-c1cc(NCc2ccccc2)ncn1,inactive,–
O=C(c1csnn1)N1CCC2(CC1)CCN(c1ccccc1)CC2,inactive,–
Cc1cc(OCC(F)(F)C(F)(F)C(F)(F)C(F)(F)C(F)(F)C(F)F)nc(N)n1,inactive,–
COc1cc([C@H](O)C(=O)O)ccc1O,inactive,–
CCOC(=O)CCCNC(=O)c1cncc(Br)c1,14.1 µM (active),–
O=C(NNC(=O)c1ccccc1)C(=O)N1CCCCC1,inactive,–
O=S(=O)(N/N=C\c1cccn1-c1ccccc1)c1ccc2ccccc2c1,7.08 µM (active),–
CC(=O)OC[C@@H]1O[C@@H](O/N=C2/C[C@@H](O)[C@@H](O)[C@@H]3[C@@H]4C(=O)N(Cc5ccccc5)C(=O)[C@H]4CC[C@@H]23)[C@H](OC(C)=O)[C@H](OC(C)=O)[C@@H]1OC(C)=O,–,-27.9% [at 11.4 µM]
CCCCNC(=O)Cc1coc2ccc3ccccc3c12,4.47 µM (active),–
COc1ccc(C(=O)Nc2ccc(S(=O)(=O)N3CCOCC3)cc2)cc1OC,inactive,–
O=c1nc(-c2ccccc2)cc(C(F)(F)F)[nH]1,inactive,–
CC(=O)Nc1ccc(NC(=O)C2CCN(S(=O)(=O)c3cccc4nonc34)CC2)cc1,inactive,–
O=P(O)(O)O[C@@H]1O[C@H](CO)[C@@H](O)[C@H](O)[C@@H]1O,–,-3.16% [at 11.4 µM]
O=C(c1cnccn1)N1CCC2(CCCN(Cc3nccs3)C2)CC1,12.6 µM (active),–
Cc1sc(NC(=O)C2CCCCC2C(=O)O)c(C(N)=O)c1C (stereo not drawn),–,14.4% [at 2.29 µM]
O=C(O)CC(c1ccccc1)n1cnnn1 (stereo not drawn),inactive,–
Cc1ccccc1C(=O)c1cccn1CC(=O)NCc1ccco1,22.4 µM (active),–
CC(C)C(NC(=O)C12CC3CC(CC(C3)C1)C2)C(=O)NC1=NCCS1 (stereo not drawn),15.8 µM (active),–
Nc1nc(Cl)cc(N2CCC(c3cc(-c4ccc(Cl)cc4Cl)n[nH]3)CC2)n1,20 µM (active),–
CC(=O)NCCNc1nc(-c2c(C)noc2C)nc2ccccc12,15.8 µM (active),–
CCn1c(CSCc2ccc(C)cc2)nnc1SCC(=O)NCc1ccccc1,7.94 µM (active),–

SMILES,AC50,"activity, negative = inhibition"
N=C(N)SCCCN,–,-9.75% [at 11.4 µM]
COc1ccc(C=O)cc1COc1ccc(C)cc1[N+](=O)[O-],inactive,–
Cc1cccc(CNc2ncncc2-c2ccc3c(c2)OCO3)c1,0.251 µM (active),–
O=C(c1ccccc1Nc1ccc(SC(F)F)cc1)N1CCCCC1,14.1 µM (active),–
c1cncc(-c2cncnc2NC2CCNCC2)c1,inactive,–
CSc1nc(N)c2ncn([C@@H]3O[C@@H](COP(=O)(O)OP(=O)(O)O)[C@@H](O)[C@H]3O)c2n1,inactive,–
O=c1[nH]c(=S)c2[nH]c(=O)n(-c3ccccc3)c2[nH]1,–,-9.23% [at 11.4 µM]
Cc1ccc(NC(=O)c2ccc(NCC3CCCO3)c([N+](=O)[O-])c2)cc1Cl (stereo not drawn),–,-6.83% [at 11.4 µM]
CC1=NN(c2ccccc2)C(=O)C1C(=O)c1ccc(Cl)cc1 (stereo not drawn),inactive,–
CN(C)c1ccc(-c2cncnc2Nc2ccc(F)cc2)cc1,0.794 µM (active),–
CCCCC(=O)NCCc1c(Cc2ccccc2)[nH]c2ccccc12,0.794 µM (active),–
O=C1CC(=O)C(n2cncn2)C(c2cccc(Cl)c2)C1 (stereo not drawn),0.501 µM (active),–
O=C1c2ccccc2NC(c2ccc(Cl)cc2Cl)N1O (stereo not drawn),inactive,–
COc1cccc(Nc2ncc3nc(C)c(=O)n(CCc4ccccc4)c3n2)c1,7.94 µM (active),–
CC(C)c1nnc(-c2ccc(Cl)cc2)c(N(C)C)n1,–,-7.47% [at 2.29 µM]
CO/N=C\[C@@H](NS(=O)(=O)c1ccc(C)cc1)[C@H](C)/C=C\CC(=O)OC,–,-67.3% [at 11.4 µM]
O=C(O)[C@H]1CCCNC1,inactive,–
Cc1ccc(C(=O)NC(=S)Nc2cccc3nsnc23)cc1,inactive,–
N[C@H](Cn1ccc(=O)n(Cc2ccccc2C(=O)O)c1=O)C(=O)O,inactive,–
COc1cc2c(cc1OC)/C(=C/C(=O)N1CCOCC1)NC(C)(C)C2,inactive,–
Fc1ccc(Nc2ncnc3ccc(-c4ccoc4)cc23)cc1,15.8 µM (active),–
